According to the supplement of paper PMC3545927:
The list shows a part of the results. The hit rate among all sequences tested is not known here.

Biological target: furin, P09958
Experiment: furin cleavage Z-score vs untreated control; higher = more cleavage, active = 3.5 or more, inactive = 1 or less, 8 variable residues between constant flanks
Procedure: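 Multiplexed peptide-cDNA fusion cleavage assay. 8-mer variable peptides flanked by constant Cys-Ala (N-term) and Ala-Gly-Asn-Ala-Ser-Ala-Ser-Ala (C-term) and conjugated to a cDNA oligonucleotide were bead-immobilised via the N-terminus. They were treated with purified furin at a 1:10 enzyme:substrate ratio in 50 mM HEPES pH 7.5, 1 mM CaCl2, 100 mM NaCl for 7.5, 15 or 30 min. Released cDNA was counted by next-generation sequencing, and log counts versus no-furin controls were lowess-adjusted and converted to robust Z-scores.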

Chain of furin, P09958 (P09958 whole entry): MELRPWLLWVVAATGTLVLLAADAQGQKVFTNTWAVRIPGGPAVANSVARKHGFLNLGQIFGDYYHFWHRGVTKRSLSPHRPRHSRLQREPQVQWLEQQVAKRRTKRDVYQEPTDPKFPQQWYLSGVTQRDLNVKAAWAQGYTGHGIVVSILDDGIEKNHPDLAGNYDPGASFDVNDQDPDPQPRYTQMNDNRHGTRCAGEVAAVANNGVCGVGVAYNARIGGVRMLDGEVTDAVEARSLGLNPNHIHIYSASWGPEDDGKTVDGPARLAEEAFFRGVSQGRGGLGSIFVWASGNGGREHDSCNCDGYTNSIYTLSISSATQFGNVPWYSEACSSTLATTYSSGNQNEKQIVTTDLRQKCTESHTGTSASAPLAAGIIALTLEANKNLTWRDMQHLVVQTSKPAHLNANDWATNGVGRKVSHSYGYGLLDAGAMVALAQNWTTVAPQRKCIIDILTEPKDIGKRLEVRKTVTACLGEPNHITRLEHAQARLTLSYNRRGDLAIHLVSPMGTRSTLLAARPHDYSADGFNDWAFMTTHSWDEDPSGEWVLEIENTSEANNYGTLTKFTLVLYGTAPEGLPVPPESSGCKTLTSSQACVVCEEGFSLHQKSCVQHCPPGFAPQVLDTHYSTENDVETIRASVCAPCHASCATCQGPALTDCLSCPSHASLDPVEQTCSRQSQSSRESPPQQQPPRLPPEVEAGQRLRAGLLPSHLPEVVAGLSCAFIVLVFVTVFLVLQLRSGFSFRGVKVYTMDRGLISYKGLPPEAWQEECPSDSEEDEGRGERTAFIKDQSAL

B1: HC1787 (peptide)
chain: CAFEMEECSQAGNASASA
**Q.** How did the “furin cleavage Z-score” value (7.5 min) turn out when B1 was run?
**A.** -0.0244 (inactive)

**Q.** What about the “furin cleavage Z-score” value (15 min) of the same sequence?
**A.** -1.03 (inactive)

**Q.** And the “furin cleavage Z-score” value (30 min)?
**A.** 0.747 (inactive)

B2: HC2397 (peptide)
chain: CAEVPCHRSSAGNASASA
**Q.** For B2, which “furin cleavage Z-score” value (7.5 min) is on record?
**A.** 0.159 (inactive)

**Q.** What about the “furin cleavage Z-score” value (15 min) of the same sequence?
**A.** 1.25

**Q.** And the “furin cleavage Z-score” value (30 min)?
**A.** 1.43

B3: FS-1168 (peptide)
chain: CASTGRVGRSAGNASASA
**Q.** Which results are given for B3?
**A.** furin cleavage Z-score (7.5 min): 4.32 (active); furin cleavage Z-score (15 min): 6.64 (active); furin cleavage Z-score (30 min): 7 (active)

B4: FS-1281 (peptide)
chain: CASHSREGRSAGNASASA
**Q.** Which results are given for B4?
**A.** furin cleavage Z-score (7.5 min): 2.57; furin cleavage Z-score (15 min): 1.17; furin cleavage Z-score (30 min): 3.76 (active)

B5: FS-617 (peptide)
chain: CALYSRVGRSAGNASASA
**Q.** Which “furin cleavage Z-score” value (7.5 min) does the source give for B5 here?
**A.** 8 (active)

**Q.** What about the “furin cleavage Z-score” value (15 min) of the same sequence?
**A.** 8.87 (active)

**Q.** What about the “furin cleavage Z-score” value (30 min) of the same sequence?
**A.** 7.73 (active)

B6: HC2353 (peptide)
chain: CAEVRCHRPSAGNASASA
**Q.** How did the “furin cleavage Z-score” value (7.5 min) turn out when B6 was run?
**A.** 1.89

**Q.** What about the “furin cleavage Z-score” value (15 min) of the same sequence?
**A.** 0.104 (inactive)

**Q.** What about the “furin cleavage Z-score” value (30 min) of the same sequence?
**A.** -0.327 (inactive)

B7: FS-766 (peptide)
chain: CAEVRRVGRSAGNASASA
**Q.** Which results are given for B7?
**A.** furin cleavage Z-score (7.5 min): 5.5 (active); furin cleavage Z-score (15 min): 6.28 (active); furin cleavage Z-score (30 min): 4.53 (active)

B8: FS-1616 (peptide)
chain: CASTGYPKRSAGNASASA
**Q.** Which results are given for B8?
**A.** furin cleavage Z-score (7.5 min): 0.639 (inactive); furin cleavage Z-score (15 min): -0.301 (inactive); furin cleavage Z-score (30 min): -0.705 (inactive)

B9: HC2360 (peptide)
chain: CAEVCCHRPSAGNASASA
**Q.** For B9, which “furin cleavage Z-score” value (7.5 min) is on record?
**A.** 0.494 (inactive)

**Q.** And the “furin cleavage Z-score” value (15 min)?
**A.** 0.659 (inactive)

**Q.** What about the “furin cleavage Z-score” value (30 min) of the same sequence?
**A.** -0.0079 (inactive)

B10: NG8 (peptide)
chain: CAAIFQGPIDAGNASASA
**Q.** B10 was tested. Which “furin cleavage Z-score” value (7.5 min) did it give?
**A.** -1.22 (inactive)

**Q.** What about the “furin cleavage Z-score” value (15 min) of the same sequence?
**A.** 0.323 (inactive)

**Q.** What about the “furin cleavage Z-score” value (30 min) of the same sequence?
**A.** -1.13 (inactive)

B11: HC1761 (peptide)
chain: CAMEECSQNLAGNASASA
**Q.** B11 was tested. Which “furin cleavage Z-score” value (7.5 min) did it give?
**A.** -0.233 (inactive)

**Q.** And the “furin cleavage Z-score” value (15 min)?
**A.** 0.845 (inactive)

**Q.** And the “furin cleavage Z-score” value (30 min)?
**A.** 0.876 (inactive)

B12: HC2460 (peptide)
chain: CAECEVPCHRAGNASASA
**Q.** With B12 as the sequence, how does the “furin cleavage Z-score” value (7.5 min) read?
**A.** 1.55

**Q.** What about the “furin cleavage Z-score” value (15 min) of the same sequence?
**A.** -0.187 (inactive)

**Q.** And the “furin cleavage Z-score” value (30 min)?
**A.** 2.66

B13: FS-1471 (peptide)
chain: CAPAQRLARSAGNASASA
**Q.** What does the source list for B13?
**A.** furin cleavage Z-score (7.5 min): 10.2 (active); furin cleavage Z-score (15 min): 11.3 (active); furin cleavage Z-score (30 min): 9.54 (active)

B14: FS-612 (peptide)
chain: CALPCRPQRSAGNASASA
**Q.** How did the “furin cleavage Z-score” value (7.5 min) turn out when B14 was run?
**A.** 0.0451 (inactive)

**Q.** And the “furin cleavage Z-score” value (15 min)?
**A.** 0.649 (inactive)

**Q.** And the “furin cleavage Z-score” value (30 min)?
**A.** 1.4

B15: FS-546 (peptide)
chain: CAKPSKLKRSAGNASASA
**Q.** With B15 as the sequence, how does the “furin cleavage Z-score” value (7.5 min) read?
**A.** 7.13 (active)

**Q.** And the “furin cleavage Z-score” value (15 min)?
**A.** 8.9 (active)

**Q.** What about the “furin cleavage Z-score” value (30 min) of the same sequence?
**A.** 7.35 (active)

B16: FS-1049 (peptide)
chain: CAPPQRTQRSAGNASASA
**Q.** Which results are given for B16?
**A.** furin cleavage Z-score (7.5 min): 4.31 (active); furin cleavage Z-score (15 min): 5.78 (active); furin cleavage Z-score (30 min): 6.79 (active)

B17: FS-70 (peptide)
chain: CAPPQKAKRSAGNASASA
**Q.** What does the source list for B17?
**A.** furin cleavage Z-score (7.5 min): 10.3 (active); furin cleavage Z-score (15 min): 12.4 (active); furin cleavage Z-score (30 min): 10.2 (active)

B18: FS-597 (peptide)
chain: CAHPSPLKRSAGNASASA
**Q.** What does the source list for B18?
**A.** furin cleavage Z-score (7.5 min): -0.0472 (inactive); furin cleavage Z-score (15 min): 2.27; furin cleavage Z-score (30 min): 1.02

B19: HC2164 (peptide)
chain: CAEIVTSTWVAGNASASA
**Q.** Which “furin cleavage Z-score” value (7.5 min) does the source give for B19 here?
**A.** -0.266 (inactive)

**Q.** What about the “furin cleavage Z-score” value (15 min) of the same sequence?
**A.** -1.49 (inactive)

**Q.** And the “furin cleavage Z-score” value (30 min)?
**A.** 1.35

B20: HC2099 (peptide)
chain: CAVVCCSMSPAGNASASA
**Q.** With B20 as the sequence, how does the “furin cleavage Z-score” value (7.5 min) read?
**A.** -0.463 (inactive)

**Q.** What about the “furin cleavage Z-score” value (15 min) of the same sequence?
**A.** -1.06 (inactive)

**Q.** What about the “furin cleavage Z-score” value (30 min) of the same sequence?
**A.** -1.28 (inactive)

B21: FS-2907 (peptide)
chain: CAREARGSSRAGNASASA
**Q.** B21 was tested. Which “furin cleavage Z-score” value (7.5 min) did it give?
**A.** -0.25 (inactive)

**Q.** And the “furin cleavage Z-score” value (15 min)?
**A.** -0.261 (inactive)

**Q.** And the “furin cleavage Z-score” value (30 min)?
**A.** -1.18 (inactive)

B22: HC1974 (peptide)
chain: CAEKTTPCSGAGNASASA
**Q.** Which results are given for B22?
**A.** furin cleavage Z-score (7.5 min): -1.24 (inactive); furin cleavage Z-score (15 min): -0.951 (inactive); furin cleavage Z-score (30 min): -0.151 (inactive)

B23: HC1027 (peptide)
chain: CALGLLQTASAGNASASA
**Q.** How did the “furin cleavage Z-score” value (7.5 min) turn out when B23 was run?
**A.** -0.682 (inactive)

**Q.** And the “furin cleavage Z-score” value (15 min)?
**A.** -0.203 (inactive)

**Q.** And the “furin cleavage Z-score” value (30 min)?
**A.** 0.0385 (inactive)

B24: HC327 (peptide)
chain: CAVMAQLLRIAGNASASA
**Q.** Which results are given for B24?
**A.** furin cleavage Z-score (7.5 min): -0.76 (inactive); furin cleavage Z-score (15 min): -0.535 (inactive); furin cleavage Z-score (30 min): -1.17 (inactive)

B25: HC2240 (peptide)
chain: CAEVVTSTCVAGNASASA
**Q.** B25 was tested. Which “furin cleavage Z-score” value (7.5 min) did it give?
**A.** -0.298 (inactive)

**Q.** And the “furin cleavage Z-score” value (15 min)?
**A.** -0.394 (inactive)

**Q.** And the “furin cleavage Z-score” value (30 min)?
**A.** -0.1 (inactive)

B26: HC788 (peptide)
chain: CANPSVAATLAGNASASA
**Q.** What does the source list for B26?
**A.** furin cleavage Z-score (7.5 min): -2.1 (inactive); furin cleavage Z-score (15 min): 0.787 (inactive); furin cleavage Z-score (30 min): 0.461 (inactive)

B27: FS-1153 (peptide)
chain: CAQPHRAQRSAGNASASA
**Q.** How did the “furin cleavage Z-score” value (7.5 min) turn out when B27 was run?
**A.** 6.97 (active)

**Q.** And the “furin cleavage Z-score” value (15 min)?
**A.** 6.29 (active)

**Q.** What about the “furin cleavage Z-score” value (30 min) of the same sequence?
**A.** 6.74 (active)

B28: FS-342 (peptide)
chain: CAKNIRRGRSAGNASASA
**Q.** With B28 as the sequence, how does the “furin cleavage Z-score” value (7.5 min) read?
**A.** 8.62 (active)

**Q.** What about the “furin cleavage Z-score” value (15 min) of the same sequence?
**A.** 9.43 (active)

**Q.** And the “furin cleavage Z-score” value (30 min)?
**A.** 6.74 (active)

B29: FS-1123 (peptide)
chain: CAEYRRRGRSAGNASASA
**Q.** B29 was tested. Which “furin cleavage Z-score” value (7.5 min) did it give?
**A.** 4.99 (active)

**Q.** And the “furin cleavage Z-score” value (15 min)?
**A.** 5.3 (active)

**Q.** And the “furin cleavage Z-score” value (30 min)?
**A.** 5.5 (active)
